Our source for the Inhibition values is ChEMBL document CHEMBL4513135, “CO-ADD screening of IQOG CSIS (Spain) compounds”.

One may read the Inhibition as the change of the read-out against control, counted positive when it falls.

For one test, the system named is Klebsiella pneumoniae. The conditions noted are these: Concentration 32 ug.mL-1; ASSAY_TEST Inhibition of Bacterial Growth; detection method Absorption (OD600); MEDIA CAMHB; plate type 384well; NBS; CORNING #3640; time 18 hr.
A further test relates to Candida albicans. The conditions noted are these: 32 ug/mL.
A further test relates to Cryptococcus neoformans. The conditions noted are these: Concentration 32 ug.mL-1; ASSAY_TEST Inhibition of Fungal Growth; detection method Resazurin; Absorption (OD600-OD570); plate type 384well; NBS; CORNING #3640. In general terms: Resazurin is reduced to fluorescent resorufin, in cell work by metabolically active cells.

The structures appear in SMILES notation. Entries with a potency or affinity are not part of this list.

In the case of `Cc1ccc(/C=C(\C#N)C(=O)c2ccccc2)cc1`, the Inhibition in the test with Klebsiella pneumoniae is 11.17%; in the test on Candida albicans, 1.76%; with Cryptococcus neoformans, -10.05%.
In the same order, the values of `N#Cc1cc(C#N)c(N2CCCC2)nc1N` are 16.35%, 1.23% and -54.35%.
In the same order, the values of `O=C(O)C(=Cc1ccccc1)NC(=O)c1ccccc1` are 27.9%, 0.44% and -6.77%.
The matching figures for `CSC1=NC(=Cc2cn(C)c3ccccc23)C(=O)N1C`: -7.62%, 1.89% and -7.7%.
Turning to `Cn1ccnc1C1c2ccc3ccccc3c2Oc2nc3c(c(N)c21)CCCCC3` (centres undefined), the Inhibition was 8.79% with Klebsiella pneumoniae, 1.99% in the test with Candida albicans and -67.84% in the test with Cryptococcus neoformans.
The matching figures for `CC(C)(C)OC(=O)Nc1ccccn1`: 24.53%, 0.46% and -68.78%.
The matching figures for `C#CCNC(=O)c1cc2cc(OCCCC3CCN(Cc4ccccc4)CC3)ccc2[nH]1`: 4.92%, 1.71% and -106.43%.
The matching figures for `CC(=O)Nc1nc(Cl)c(C#N)c(-c2ccccc2)c1C#N`: 7.97%, 1.84% and -41.58%.
Take `N#Cc1cc2c(N)c3c(nc2nc1Cl)CCN(Cc1ccccc1)C3`: the figures for the Inhibition with Klebsiella pneumoniae, with Candida albicans and in the test on Cryptococcus neoformans were 13.32%, 2.4% and -88.69%, respectively.
The matching figures for `COc1ccc(-c2cc(-c3cc4ccccc4nc3Cl)cc(=O)[nH]2)cc1`: 10.14%, -0.7% and -53.36%.
In the same order, the values of `CCOC(=O)C1=C(C)OC(N)=C(C#N)C1c1cccnc1` (centres undefined) are 0.99%, 0.38% and -18.71%.
In the same order, the values of `Cc1ccc(C2c3ccc4ccccc4c3Oc3nc4c(c(N)c32)CCCC4)cc1.Cl` (centres undefined) are -14.84%, 5.49% and 0.21%.
Take `COc1ccc2cc(C3C(C(C)=O)=C(C)Oc4nc5c(c(N)c43)CCCCC5)c(Cl)nc2c1` (centres undefined): the figures for the Inhibition in the test on Klebsiella pneumoniae, with Candida albicans and in the test on Cryptococcus neoformans were 0.78%, 3.71% and -8.4%, respectively.
